An excerpt weighted towards active compounds, which were near 11% of everything screened.
JMJD2A Tudor – JMJD2A Tudor domain (human) inhibition | O75164 | AlphaScreen JMJD2A-Tudor / H3K4me3 peptide binding | Potency, µM (titrated, usually from 114 µM), for inactives: at the highest dose activity change, negative = inhibition, usual class: inhibitors | 4.4% of 390,000 active | AID 504339; note: % is set by controls: 0 for no effect and ±100 for the full control effect; nearly all actives have a fitted effect of over 50% in size
BAZ2B inh – blocks human BAZ2B | Q9UIF8 | AlphaScreen BAZ2B-H3K14Ac peptide displacement | Potency, µM (titrated, usually from 114 µM), for inactives: at the top dose activity change, negative = inhibition, actives largely listed as inhibitors | 4.4% of 360,000 active; note: % is set by controls: 0 for no effect and ±100 for the full control effect; nearly all actives have a fitted effect of over 60% in size
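Protein-peptide AlphaScreen: BAZ2B 50 nM, b-H3K14Ac 50 nM, 1x PBS pH 7.4 + 0.01% Tween-20. Preincubation 30 min RT; cpd 30 min RT (top 110 uM); beads 20 min RT, light-protected.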
HP1b chromo inh – HP1-beta chromodomain-methylated histone interaction inhibition. P83916. AlphaScreen HP1-beta / biotin-H3K9me3 peptide binding. Potency, µM (titrated, usually from 114 µM), for inactives: top-dose activity change, negative = inhibition, actives largely listed as inhibitors. 0.56% of 390,000 active; note: nearly all actives have a fitted effect of over 70% in size
Target sequence (P83916 whole entry, looked up): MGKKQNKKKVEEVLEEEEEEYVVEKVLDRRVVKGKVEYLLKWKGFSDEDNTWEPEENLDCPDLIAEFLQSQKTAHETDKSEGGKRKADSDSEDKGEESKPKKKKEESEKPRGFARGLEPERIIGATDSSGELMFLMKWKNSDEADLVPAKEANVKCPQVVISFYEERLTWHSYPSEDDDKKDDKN
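AlphaScreen: HP1-beta (50 nM) preformed 30 min with biotin-H3(1-18)K9me3 peptide (50 nM) in PBS pH 7.4, 0.01% Tween-20. Compound added for 30 min at RT, then streptavidin donor/nickel chelate acceptor beads (10 ug/mL) for 30 min.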
L3MBTL1 inh – inhibitors of human L3MBTL1. AlphaScreen L3MBTL1–H3K9me1 peptide binding. Potency, µM (series often up to 57.1 µM), inactives show top-dose activity, negative = inhibition, usual class: inhibitors. 0.66% of 230,000 active; note: % is set by controls: 0 for no effect and ±100 for the full control effect; nearly all actives have a fitted effect of over 60% in size
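L3MBTL1 (50 nM) pre-complexed 30 min with biotinylated H3(1-15)K9me1 peptide (75 nM), then compounds added for 30 min at room temperature; AlphaScreen streptavidin donor/nickel chelate acceptor beads (10 ug/mL final) read after 30 min dark incubation.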
G9a block – blocks human histone lysine methyltransferase G9a; Q96KQ7; G9a H3K9 monomethylation, AlphaScreen, 2 h; 8.8% of 350,000 active; Potency, µM (highest dose often 102 µM), for inactives: at the highest dose activity, negative = inhibition, usual class: inhibitors; note: % is set by controls: 0 for no effect and ±100 for the full control effect; nearly all actives have a fitted effect of over 75% in size
Target sequence (Q96KQ7 913-1193 limits assumed): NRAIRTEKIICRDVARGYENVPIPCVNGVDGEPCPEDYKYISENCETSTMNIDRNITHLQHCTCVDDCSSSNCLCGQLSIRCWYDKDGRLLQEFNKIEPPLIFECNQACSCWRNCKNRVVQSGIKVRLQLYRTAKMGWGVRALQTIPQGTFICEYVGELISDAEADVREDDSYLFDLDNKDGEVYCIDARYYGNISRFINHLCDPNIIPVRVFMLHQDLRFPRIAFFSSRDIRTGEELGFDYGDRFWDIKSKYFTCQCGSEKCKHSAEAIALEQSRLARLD
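Methyltransferase reactions run at room temperature for 2 h (20 nM enzyme, 500 nM biotin-H3K9 peptide, 20 uM SAM) after a 15 min compound preincubation; product detected by AlphaScreen beads and anti-H3K9me1 antibody.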
Numbers without * were called inactive; ? = inconclusive; . = no result shown; ! = not confirmed by another sample; [ ] = remark or other dose. Calls come from the whole dose curve; as a rule, active = well fitted inhibition curve with a large enough effect; inconclusive = small, poorly fitted or top-dose-only effect; inactive = no such curve, though single readings can be large or run the other way. Potency is the fitted concentration of half-maximal effect.

SMILES	JMJD2A Tudor	BAZ2B inh	HP1b chromo inh	L3MBTL1 inh	G9a block
CCN(CC)c1ccc(NC(=O)c2ccc3c(c2)c(C)c(C)n3C)cc1	18µM*	11µM*	35µM*	.	3.2µM*
COc1ccc(COc2cc(-c3cccc(OC)c3)nc3ccc(NC(=O)c4cccnc4)cc23)cc1	?	-35%	-8%	-17%	50µM*
CCc1nnc(SCC(=O)Nc2ccc(Cl)cc2F)c2cc3occc3n12	-15%	-38%	31%	.	-26%[59 µM]
CC(C)(C)N(CC#CCC(O)(c1ccccc1)c1ccccc1)CCO	22µM*	79µM*	-11%	0%	8.9µM*
Cc1nc(Nc2nc3ccccc3o2)nc2c1CCC2	10µM*	.	6%	0%	?
COc1ccc(CN=C2NN=C(c3ccccc3)CS2)cc1	?	.	-5%	.	35µM*
O=C(OCC#CCSc1nnc(-c2cccc(F)c2)o1)c1ccc(F)cc1	59%	.	.	.	.
CC(=O)c1cccc(NC(=O)c2ccc(C(=O)Nc3cccc(C(C)=O)c3)nc2)c1	20µM*	?	14%	5%	?
O=C(NN1CCOCC1)c1sc2cccc(F)c2c1Cl	-30%	-21%	13%	-6%	28µM*
COc1ccc(Cl)cc1NC(=O)CN1Cc2ccccc2C1=O	-10%	-3%	26%	.	-12%[59 µM]
C[C@H](N)CCCP(=O)(O)O	.	.	.	.	32%[59 µM]
Cc1nc2nc(C)c(NS(=O)(=O)c3ccc4c(c3)CCCC4)c(=O)n2[nH]1	4%	-6%	-16%	.	71µM*
Cn1c(C(=O)NCCc2ccccc2)cc2sc(Cl)cc21	-4%	-2%	-2%	.	6%[59 µM]
COc1cccc(NC(=O)CSc2nccn2C2CCCC2)c1	-26%	?	12%	.	-22%[59 µM]
Cc1cc(C)c2sc(N3CCN(C(=O)c4ccc(N(C)C)cc4)CC3)nc2c1	40µM*	20µM*	?	.	22µM*
Cc1cc(C)cc(NC(=O)c2nccnc2C(=O)O)c1	79µM*	?	6%	.	25µM*
CCOC(=O)c1c(-c2ccc(C)o2)csc1NC(=S)NC(=O)c1cccs1	-34%	?	-18%	-4%	?
CCC(C)NC(=O)c1c(N)n(/N=C/c2ccccn2)c2nc3ccccc3nc12 (centres undefined)	-34%	-37%	16%	-11%	50µM*
Cc1n[nH]c(=O)c2c(NC(=O)CSc3nnnn3-c3ccccc3)oc(C)c12	?	-30%	24%	5%	45µM*
COc1cccc2c1OC(=O)CC2c1ccc(C)cc1 (centres undefined)	.	.	.	.	6%
O=C(O)c1n[nH]c2c1CC(C1CCCCC1)CC2 (centres undefined)	-15%	71µM*	52%	-10%	1%[2.33 µM]
COc1ccc(CCNC(=O)CSc2nc(-c3ccc(F)cc3)cc(C(F)(F)F)n2)cc1OC	-20%	-28%	22%	.	1%[59 µM]
Oc1c(C(c2ccco2)N2CCOCC2)sc2ncnn12 (centres undefined)	-15%	5%	22%	.	40µM*
Cc1ccc(CNc2ccc3cc(S(=O)(=O)N4CCCCC4)ccc3n2)cc1	4%	3%	18%	.	-5%[59 µM]
COc1cc(C(=O)NC(=S)Nc2ccc(N3CCCC3)cc2)cc(OC)c1OC	-31%	?	10%	-10%	32µM*
SMILES	JMJD2A Tudor	BAZ2B inh	HP1b chromo inh	L3MBTL1 inh	G9a block
COc1cc(/C=C(/C#N)C(=O)Nc2ccccc2)ccc1OCc1ccc(C(=O)O)cc1	56µM*	56µM*	-10%	.	?
CC(=O)C1=C(O)C(=O)N(CCCCCC(=O)O)C1c1ccc(N(C)C)cc1 (centres undefined)	32µM*	79µM*	12%	.	?
S=C(Nc1ccccc1)Nc1nc2ccccc2n1CCOc1ccc(Br)cc1	?	3.2µM*	-1%	6.3µM*	?
Cc1cccc(NC(=O)CSc2nnc(NC(=O)CN3CCCCC3)s2)c1	.	4%	.	3%	16%[59 µM]
CCN1CCN(Cc2c(C(=O)N/N=C(\C)c3ccc(Cl)c(Cl)c3)nnn2-c2nonc2N)CC1	.	-34%	.	.	45µM*
OCCn1c(-c2ccc3c(c2)OCO3)csc1=Nc1ccccc1	40µM*	40µM*	?	-9%	-47%[12.7 µM]
CCOc1ccc2nc(N3CCN(C(=O)c4ccc5c(c4)CCCC5)CC3)sc2c1	-17%	-14%	-10%	.	12%[59 µM]
CC(C)Oc1ccc(OCCNC2CCCC2)cc1	3.5µM*	?	?	.	?
COc1cc(/C=C2\SC(=S)N(NS(=O)(=O)c3ccccc3)C2=O)ccc1O	?	?	?	-4%	40µM*
CC(=O)Nc1ccc(NC(=O)C(C)OC(=O)c2cccc(S(=O)(=O)N3CCCC3)c2)cc1 (centres undefined)	-8%	2%	20%	-9%	40µM*
O=C1c2ccccc2NC(c2ccc(O)c(O)c2)N1c1ccccc1Cl (centres undefined)	-18%	40µM*	-5%	.	45µM*
O=C(c1ccco1)N1CCN(C(=O)c2ccc(-c3cccc(C(F)(F)F)c3)o2)CC1	-24%	?	5%	2%	7%[0.501 µM]
Cc1cccc(N2CCN(C(=O)c3ccc4c(Cl)c5c(nc4c3)CCCC5)CC2)c1C	-17%	-18%	8%	.	-2%[59 µM]
COc1ccc(N2CCN(C(=O)Cc3noc4ccc(C)cc34)CC2)cc1	-12%	?	14%	.	-5%[59 µM]
Cc1ccc(OCC(=O)Nc2ccc(N(C)C)cc2)cc1	?	-4%	?	-17%	8.9µM*
CC(C)(C)C(=O)N1CCc2cc(-c3csc(N)n3)ccc21	-29%	50µM*	-13%	-3%	0%[0.501 µM]
Nc1nc(SCn2nnc3ccccc3c2=O)n[nH]1	-10%	-11%	19%	6%	50µM*
C/C(=N\Nc1cccc(C(F)(F)F)c1)c1ccc(O)cc1	45µM*	?	?	-16%	8.9µM*
CCOC(=O)C1=C(O)C(=O)NC(c2ccccc2)=C(OC2CCCCC2)C1	-19%	-9%	26%	2%	50µM*
CC(C)(C)c1ccc(Oc2ccc(NC(=O)c3ccccc3C(=O)O)cn2)cc1	-18%	-22%	77%	-21%	56µM*
COc1ccc(Cn2cc3c(-c4ccc(F)cc4)nnc-3c3cc(OC)c(OC)cc32)cc1	-17%	0%	38%	4%	34%[59 µM]
CC(C)CCCC(C)C1CC(=O)C2=C3CCC4CC(O)CCC4(C)C3CCC21C (centres undefined)	.	.	.	.	2%[12.7 µM]

From PubChem BioAssay
